Experimental data: PubChem BioAssay (Tox21)
Results filed as inconclusive are left out. Activity calls are given as the source filed them. Unless noted, calls come from the whole dose curve; as a rule, active = well fitted curve in the direction sought with a large enough effect in the repeat runs; inconclusive = weak or mixed curves; inactive = no such curve, though single readings can be large; an effect the other way counts as inactive or inconclusive.

Assays:
[1] = qHTS assay to identify small molecule agonists of the estrogen receptor alpha (ER-alpha) signaling pathway in the presence of an antagonist - cell viability counter screen (AID 1259386);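 note: cells exposed to compounds for 22 h at 37 °C before the viability read; nearly all actives have a fitted effect of over 30% in size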; note: potency is the fitted concentration of half-maximal effect; for activity change, negative = cytotoxicity: series mostly up to about 92 µM
In short: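 Fluorescent CellTiter-Fluor viability signal from VM7Luc4E2 cells, with the reagent added during the final hour of a 22hr compound exposure at 37C in the presence of 10.0nM ICI-182,780.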

[2] = qHTS assay to identify small molecule antagonists of the progesterone receptor (PR) signaling pathway - cell viability counter screen (AID 1346798); note: nearly all actives have a fitted effect of over 50% in size; note: potency is the fitted concentration of half-maximal effect; for activity change, negative = cytotoxicity: series mostly up to about 92 µM
In short: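 Cytotoxicity read as CellTiter-Glo luminescence (30 min, room temperature) in the same wells as the beta-lactamase readout. HEK293T PR-UAS-bla cells in charcoal-stripped 2% FBS received compound and R5020, then 16 h at 37C, 5% CO2.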

[3] = qHTS assay to identify small molecule agonists of the progesterone receptor (PR) signaling pathway - cell viability counter screen (AID 1346799; calls by dose curve; note: nearly all actives have a fitted effect of over 45% in size; note: potency is the fitted concentration of half-maximal effect)
In short: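 Cytotoxicity measured by CellTiter-Glo luminescence (30 min, RT) in the same wells as the PR beta-lactamase agonist read. Those HEK293T cells had 16 h compound treatment at 37 C in 2% charcoal-stripped FBS medium.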

[4] = qHTS assay to identify small molecule antagonists of the TGF-beta/Smad signaling pathway - cell viability counter screen (AID 1346824); note: nearly all actives have a fitted effect of over 50% in size
In short: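 Cytotoxicity counter-screen run in the same wells as the beta-lactamase Smad reporter read: CellTiter-Glo luminescence after 30 min at room temperature. HEK 293T SBE-bla cells had 5 hr compound exposure at 37 C with TGF-beta1 (0.25 ng/mL stock).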

[5] = qHTS assay to identify small molecule agonists of the TGF-beta/Smad signaling pathway - cell viability counter screen (AID 1346829); note: top concentration of the series differs between compounds; nearly all actives have a fitted effect of over 45% in size
In short: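 Cytotoxicity counter screen: CellTiter-Glo luminescence (30 min, room temperature) measured in the SBE-bla HEK 293T reporter wells after 5 hr compound treatment at 37 C and the 2 hr substrate step.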

[6] = qHTS assay to identify small molecule agonists of the TGF-beta/Smad signaling pathway (AID 1346859; active = well fitted activation curve with a large enough effect in the signal ratio in the repeat runs, not every such curve was filed as active; the % refers to the signal ratio; note: series mostly up to about 77 µM)
In short: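 Fluorescence (ex 405 nm; em 460 and 530 nm) was read 2 h after LiveBLAzer FRET substrate at RT. The preceding compound treatment of overnight-plated SBE-bla HEK293T cells lasted 5 h at 37 C.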

[7] = biological target: Thyrotropin-releasing hormone receptor (Homo sapiens) (UniProt P34981); experiment: qHTS assay to identify small molecule antagonists of the thyrotropin-releasing hormone receptor (TRHR) signaling pathway (AID 1346877; active = well fitted inhibition curve with a large enough effect in the repeat runs, not every such curve was filed as active; note: series mostly up to about 51 µM)
In short: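 In this cell-based calcium flux format, HEK293 cells expressing TRHR received test compound for 5 min before the agonist TRH (1 nM final). Dye loading lasted 2 h at 37 °C.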

[8] = biological target: Thyrotropin-releasing hormone receptor (Homo sapiens) (UniProt P34981); experiment: qHTS assay to identify small molecule agonists of the thyrotropin-releasing hormone receptor (TRHR) signaling pathway (AID 1346891; calls by dose curve; note: series mostly up to about 58 µM)
In short: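 Agonist-mode intracellular calcium readout: kinetic fluorescence over 3 min at 1 s intervals after compound addition to TRHR-HEK293 cells (18 h seeded, 2 h dye-loaded at 37 C). Fifteen concentrations, triplicates.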

[9] = biological target: Progesterone receptor (Homo sapiens) (UniProt P06401); experiment: qHTS assay to identify small molecule antagonists of the progesterone receptor (PR) signaling pathway (AID 1346795; active = well fitted inhibition curve with a large enough effect in the signal ratio in the repeat runs, not every such curve was filed as active; the % refers to the signal ratio; note: potency is the fitted concentration of half-maximal effect)
In short: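 Antagonist mode with agonist R5020 at 1 nM final and 16 hr incubation at 37C. Reporter was beta-lactamase driven by UAS in HEK293T (PR-UAS-bla), 2% charcoal-stripped serum; signal from LiveBLAzer FRET substrate, 2 hr at room temperature.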

[10] = biological target: Progesterone receptor (Homo sapiens) (UniProt P06401); experiment: qHTS assay to identify small molecule agonists of the progesterone receptor (PR) signaling pathway (AID 1346784; calls by dose curve; note: nearly all actives have a fitted effect of over 30% in size)
In short: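 Agonist qHTS: compounds pinned onto 3,000 PR-UAS-bla HEK 293T cells per well in charcoal-stripped serum medium, 16hr at 37C, then beta-lactamase activity measured by LiveBLAzer FRET fluorescence after 2 hours at room temperature.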
% is set by controls: 0 for no effect and ±100 for the full control effect.

Thyrotropin-releasing hormone receptor (Homo sapiens), sequence (P34981 whole entry, looked up): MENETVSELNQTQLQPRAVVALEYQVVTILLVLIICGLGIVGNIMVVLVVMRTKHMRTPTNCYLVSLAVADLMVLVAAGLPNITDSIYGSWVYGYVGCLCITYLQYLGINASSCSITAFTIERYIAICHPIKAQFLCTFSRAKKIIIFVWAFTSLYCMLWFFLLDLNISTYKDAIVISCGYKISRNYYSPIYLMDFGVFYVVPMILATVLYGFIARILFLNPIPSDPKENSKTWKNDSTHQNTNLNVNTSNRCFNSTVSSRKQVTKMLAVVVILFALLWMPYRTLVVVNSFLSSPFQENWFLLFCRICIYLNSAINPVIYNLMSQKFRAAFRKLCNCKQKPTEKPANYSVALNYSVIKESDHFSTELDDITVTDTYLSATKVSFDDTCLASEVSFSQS
Progesterone receptor (Homo sapiens), sequence (P06401 whole entry, looked up): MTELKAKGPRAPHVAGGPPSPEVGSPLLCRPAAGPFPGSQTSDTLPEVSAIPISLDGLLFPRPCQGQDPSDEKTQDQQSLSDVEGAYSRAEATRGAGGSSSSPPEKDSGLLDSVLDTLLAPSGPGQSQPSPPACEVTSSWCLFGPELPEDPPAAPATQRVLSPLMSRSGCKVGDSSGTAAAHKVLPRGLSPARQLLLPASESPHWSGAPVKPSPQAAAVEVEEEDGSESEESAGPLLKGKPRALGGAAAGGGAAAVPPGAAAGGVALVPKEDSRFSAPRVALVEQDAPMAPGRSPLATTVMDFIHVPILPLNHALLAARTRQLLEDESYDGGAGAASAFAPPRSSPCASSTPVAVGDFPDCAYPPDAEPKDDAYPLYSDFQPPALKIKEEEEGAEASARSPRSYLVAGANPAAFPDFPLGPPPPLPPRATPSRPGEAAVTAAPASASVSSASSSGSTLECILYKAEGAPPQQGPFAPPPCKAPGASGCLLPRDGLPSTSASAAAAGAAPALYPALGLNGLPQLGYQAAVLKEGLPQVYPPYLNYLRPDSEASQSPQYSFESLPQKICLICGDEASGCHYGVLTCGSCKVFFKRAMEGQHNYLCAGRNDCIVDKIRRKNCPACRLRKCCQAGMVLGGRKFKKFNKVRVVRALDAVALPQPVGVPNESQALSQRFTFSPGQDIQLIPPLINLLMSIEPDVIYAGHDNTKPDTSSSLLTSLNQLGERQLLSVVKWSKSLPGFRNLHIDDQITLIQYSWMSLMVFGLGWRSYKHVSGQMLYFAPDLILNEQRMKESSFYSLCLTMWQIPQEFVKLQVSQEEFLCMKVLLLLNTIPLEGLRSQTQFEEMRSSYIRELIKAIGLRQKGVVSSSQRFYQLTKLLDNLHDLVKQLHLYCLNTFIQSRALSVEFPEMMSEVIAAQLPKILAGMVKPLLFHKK

Nc1cccc2c1CN(C1CCC(=O)NC1=O)C2=O (stereo not given)
inactive: Potency [1] | Potency [2] | Potency [3] | Potency [4] | Potency [5] | Potency [6] | outcome [7] | Potency [8]

CCOC(=O)C1=C(C)NC(C)=C(C(=O)OC)C1c1cccc(Cl)c1Cl (stereo not given)
inactive: Potency [1] | Potency [5] | Potency [6] | outcome [7] | Potency [8]
active: Potency [9] 3.76 µM

O=C(OCC(O)CO)c1ccccc1Nc1ccnc2cc(Cl)ccc12 (stereo not given)
inactive: Potency [1] | Potency [4] | Potency [5] | Potency [6] | outcome [7] | Potency [8]

O=c1cc(-c2ccccc2)oc2cc(O)cc(O)c12
inactive: Potency [4] | Potency [5]
active: Potency [1] 48.6 µM

CN1C(=O)N(c2ccccc2Br)Cc2cnc(Nc3ccc4c(c3)OCC(CO)O4)nc21 (stereo not given)
active: Potency [2] 38.6 µM
inactive: Potency [6] | outcome [7] | Potency [8]

CN1CC(=O)N2[C@H](c3ccc4c(c3)OCO4)c3[nH]c4ccccc4c3C[C@@H]2C1=O
inactive: Potency [10] | Potency [9] | Potency [2] | Potency [3] | Potency [6] | outcome [7] | Potency [8]

Cc1ccccc1N=C(N)Nc1ccccc1C
inactive: Potency [10] | Potency [9] | Potency [2] | Potency [3] | Potency [4] | Potency [5] | Potency [6] | outcome [7] | Potency [8]

O=[N+]([O-])c1cc(C2CCCCC2)c(O)c([N+](=O)[O-])c1
active: Potency [1] 15.3 µM
inactive: Potency [4] | Potency [5]

COC(=O)C1=C(C)NC(C)=C(C(=O)O[C@@H]2CCCN(Cc3ccccc3)C2)[C@@H]1c1cccc([N+](=O)[O-])c1
inactive: Potency [1] | Potency [4] | Potency [5] | Potency [6] | outcome [7] | Potency [8]

Cc1ccc2c(Br)cc(Br)c(O)c2n1
active: Potency [9] 18.8 µM
inactive: Potency [4] | Potency [6] | outcome [7] | Potency [8]

CC1(CN2CCC(n3c(=O)[nH]c4ccccc43)CC2)OCc2ccccc2-n2cccc21 (stereo not given)
inactive: Potency [1] | Potency [4] | Potency [5] | Potency [6]

CN(C)CCC=C1c2ccccc2C=Cc2ccccc21
inactive: Potency [1] | Potency [5] | Potency [6] | outcome [7] | Potency [8]

CC(C)Nc1cccnc1N1CCN(C(=O)c2cc3cc(NS(C)(=O)=O)ccc3[nH]2)CC1
inactive: Potency [1] | Potency [3] | Potency [5] | Potency [6]

CCCCCCCCC(CCCCCC)C(=O)O (stereo not given)
inactive: Potency [1] | Potency [4] | Potency [5] | Potency [6] | outcome [7] | Potency [8]

O=c1c(O)c(-c2ccc(O)cc2)oc2cc(O)cc(O)c12
inactive: Potency [10] | Potency [4] | Potency [5]
active: Potency [9] 5.19 µM

O=C1c2ccccc2C(=O)C1(O)O
inactive: Potency [10] | Potency [9] | Potency [2] | Potency [3] | outcome [7] | Potency [8]

CCCC(C(=O)OCCN(CC)CC)(c1ccccc1)c1ccccc1
inactive: Potency [10] | Potency [2] | Potency [5] | Potency [6] | outcome [7] | Potency [8]

Cc1cc(=O)c2c(O)c3c(O)cc(=O)c4c3c3c(cc(O)c1c23)C(C)(C)C=4O
inactive: activity change, negative = cytotoxicity [1] -17.3% [at 19 µM] | activity, negative = inhibition [7] 1.99% [at 10.5 µM] | activation [8] 12.7% [at 11.8 µM]

COc1cc(C(=O)NC2CCN(C)CC2)ccc1Nc1ncc2c(n1)N(C1CCCC1)CC(F)(F)C(=O)N2C
inactive: outcome [7] | Potency [8]

O=C1c2ccccc2C(=O)N1CCc1noc(-c2ccc(CN3CCCCCC3)s2)n1
inactive: Potency [10] | Potency [2] | Potency [3] | Potency [4] | outcome [7] | Potency [8]

CCOc1ccc(Cc2nccc3cc(OCC)c(OCC)cc23)cc1OCC
inactive: Potency [4] | Potency [6]
active: Potency [9] 16.8 µM | Potency [2] 18.8 µM

COc1cc(Nc2c(C#N)cnc3cc(OCCCN4CCN(C)CC4)c(OC)cc23)c(Cl)cc1Cl
active: Potency [9] 11.9 µM
inactive: Potency [10] | Potency [2] | Potency [4] | Potency [6]

CCOC(=O)c1ccccc1C(=C1C=C(Br)C(=O)C(Br)=C1)c1cc(Br)c(O)c(Br)c1
inactive: Potency [1] | Potency [4] | Potency [5] | Potency [6] | outcome [7] | Potency [8]

CC(C)(O)c1ccc(CNC(=O)c2cccnc2Oc2ccc3nonc3c2)cc1
inactive: Potency [10] | Potency [9] | Potency [2] | Potency [3] | Potency [4] | Potency [5] | Potency [6] | outcome [7] | Potency [8]

Nc1nnc(-c2ccc([N+](=O)[O-])o2)o1
active: Potency [1] 61.1 µM
inactive: Potency [4] | Potency [5] | Potency [6]

C[C@@H](O[C@H]1OCCN(Cc2n[nH]c(=O)[nH]2)[C@H]1c1ccc(F)cc1)c1cc(C(F)(F)F)cc(C(F)(F)F)c1
inactive: Potency [1] | Potency [4] | Potency [5] | Potency [6] | outcome [7] | Potency [8]

Oc1cc2c(cc1O)[C@H]1c3ccc(O)c(O)c3OC[C@@]1(O)C2
active: Potency [1] 27.6 µM
inactive: Potency [4] | Potency [5] | Potency [6] | outcome [7] | Potency [8]

Cc1cccc(O)c1N
active: Potency [9] 30.9 µM
inactive: Potency [10] | Potency [2] | Potency [4] | Potency [6] | outcome [7] | Potency [8]

CN1C(C(=O)Nc2ccccn2)=C(O)c2sccc2S1(=O)=O
inactive: Potency [10] | Potency [9] | Potency [2] | Potency [3] | Potency [4] | Potency [5] | Potency [6] | outcome [7] | Potency [8]

NC1[C@H]2CN(c3nc4c(cc3F)c(=O)c(C(=O)O)cn4-c3ccc(F)cc3F)C[C@@H]12 (stereo not given in full)
inactive: Potency [1] | Potency [3] | Potency [6] | outcome [7] | Potency [8]

c1cc(N(CC2CO2)CC2CO2)ccc1Cc1ccc(N(CC2CO2)CC2CO2)cc1 (stereo not given)
inactive: Potency [5] | outcome [7] | Potency [8]

O=C(CCc1ccc(O)cc1)c1c(O)cc(O)cc1O
active: Potency [9] 31.3 µM
inactive: Potency [10] | Potency [5] | Potency [6] | outcome [7] | Potency [8]

CCCCCC[C@@H](O)C/C=C\CCCCCCCC(=O)OCC(O)CO (stereo not given in full)
inactive: Potency [1] | Potency [3] | Potency [4] | Potency [5] | Potency [6] | outcome [7] | Potency [8]

CCCCCCCCCCCCCCN(CCO)CCO
active: Potency [3] 34.4 µM
inactive: Potency [1] | Potency [6] | outcome [7] | Potency [8]
